What was measured:
Assay in all cases: PBM binding z-score (relative to random genomic background probes); higher = stronger binding; sequences stand for … in GC…GCGATTGACAGCGTAGAATGAAGG
[1] = tested on: FXR:RXRa (NR concentration 270 nM, RXRa partner concentration 90 nM)
How it was run: (§1)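 For binding z-scores, the reference was random background probes on custom Agilent 4×180K protein-binding microarrays. These arrays were incubated 1 h with ligand-free nuclear receptor dimers in PBS pH 7.4, 2% milk, 0.02% Triton X-100, 1 mM DTT, 0.2 mg/mL BSA and 0.4 mg/ml salmon testes DNA. Fluorescence was scanned after antibody detection of each partner (one per run) and regression-normalized.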

[2] = tested on: LXRa:RXRa (NR concentration 270 nM, RXRa partner concentration 90 nM)
How it was run: as §1

[3] = tested on: LXRa homodimer (NR concentration 270 nM)
How it was run: as §1

[4] = tested on: LXRb:RXRa (NR concentration 270 nM, RXRa partner concentration 90 nM)
How it was run: as §1

[5] = tested on: LXRb homodimer (NR concentration 270 nM)
How it was run: as §1

[6] = tested on: PPARa:RXRa (NR concentration 270 nM, RXRa partner concentration 90 nM)
How it was run: as §1

[7] = tested on: PPARg:RXRa (NR concentration 180 nM, RXRa partner concentration 90 nM)
How it was run: as §1

[8] = tested on: PPARg:RXRa 270nM:90nM, anti-RXR (NR concentration 270 nM, RXRa partner concentration 90 nM)
How it was run: as §1

[9] = tested on: PPARg:RXRa 30nM:10nM, anti-RXR (NR concentration 30 nM, RXRa partner concentration 10 nM)
How it was run: as §1

[10] = tested on: PPARg:RXRa 90nM:30nM, anti-RXR (NR concentration 90 nM, RXRa partner concentration 30 nM)
How it was run: as §1

Row | Sequence | PBM binding z-score [1] | PBM binding z-score [2] | PBM binding z-score [3] | PBM binding z-score [4] | PBM binding z-score [5] | PBM binding z-score [6] | PBM binding z-score [7] | PBM binding z-score [8] | PBM binding z-score [9] | PBM binding z-score [10]
1 | ATACCAAGGTCATCGTGAGGTCGTTGATACTAAC | 7.59 | 6.05 | 4.44 | 5.33 | 1.71 | 5.74 | 6.03 | 5.6 | 2.72 | 4.27
2 | CGTCCAAGGTCAGAGAGGTCATTGAATGCCGAGT | 6.84 | 6.1 | 6.22 | 5.74 | 0.491 | 6.01 | 4.47 | 5.05 | 1.68 | 3.33
3 | ATCTGTAGGTTAGGGTCATTCAGAAAGTAGGGAA | 4.95 | 4.18 | 1.54 | 4.44 | 2.08 | 4.99 | 4.27 | 4.32 | 2.09 | 3.76
4 | CGAACTAGGCCAAAGGACAGTGAAAGGCGACGTA | -0.669 | -0.893 | -0.542 | -0.756 | -1.2 | 2.97 | 6.79 | 6.81 | 5.3 | 7.2
5 | CAAACTAGGTCACAGAGGTCAAACTCCGTGCGTA | 7.52 | 6.77 | 8.67 | 6.55 | 2.84 | 6.69 | 10.2 | 8.44 | 7.14 | 8.85
6 | CGAACTAGGTCAAATGACAGTGAAAGGCGACGTA | 4.96 | 3.06 | 0.264 | 2.29 | 0.271 | 5.2 | 8.2 | 6.78 | 5.35 | 7.38
7 | AGAATGAGGTTATACGTAGGTCAGGGAAGAAAGT | 3.33 | 4.18 | 1.07 | 3.2 | 0.0984 | 4.04 | 2.84 | 2.74 | 0.859 | 2.05
8 | CGAACTAGGTCATAGGACAGTGAAAGGCGACGTA | 3.51 | 2.47 | 0.169 | 1.66 | -0.283 | 5.07 | 9.06 | 7.62 | 6.41 | 7.72
9 | ATATGCAGGTTAGGGTCATTCAGAAAGTAGGGAA | 4.84 | 4.25 | 0.906 | 4.2 | 0.909 | 5.12 | 4.09 | 4.1 | 1.99 | 3.4
10 | ATATTTAGGTTAGGGTCATTCAGAAAGTAGGGAA | 4.69 | 4.1 | 1.88 | 4.8 | 3.1 | 5.27 | 6.6 | 5.63 | 3.17 | 5.27
11 | CGAACTAGGTCATCAGGACAGTGAAGAGGTTGGA | 4.1 | 2.56 | 0.124 | 1.44 | -0.279 | 5 | 7.71 | 6.43 | 4.15 | 5.72
12 | ACAGACAGGTGAGTGAAGGTCACTCAGCTGGACG | 2.41 | 2.98 | 0.517 | 1.82 | -0.302 | 2.61 | 1.51 | 1.98 | 0.232 | 1.46
13 | ACTATCAGGCCAAGGGTCACTCAAGATTAGTCCG | 2.77 | 3.13 | 0.488 | 2.87 | 0.938 | 4.54 | 7.66 | 7.12 | 6.22 | 7.87
14 | TCTAGTTGGTGACGGAGGTCACACACGACGGGTA | 2.59 | 3.03 | 1.85 | 2.9 | 0.435 | 3.65 | 2.52 | 3.45 | 3.36 | 3.36
15 | CCTAGTTGGCCAAGGTCACACACGCTATAGGTAC | 3.78 | 3.61 | 1.6 | 3.73 | 0.597 | 3.8 | 2.42 | 2.88 | 0.959 | 1.94
16 | CAGCCTAGGTGAGGGCCAGTATAGGAGGAACGTT | -0.516 | -0.622 | -0.626 | -0.617 | -1.21 | -0.243 | 0.16 | -0.421 | -0.568 | -0.607
17 | CGAACTAGCTCAAGGACAGTGAATCTCCGCACGC | 0.148 | -0.503 | 0.172 | -0.398 | -0.571 | -0.568 | 0.277 | -0.53 | -0.374 | -0.661
18 | ATATGTAGGTTACATCCGAGTCATTCAGGCTATG | 0.413 | 1.95 | 0.304 | 0.957 | 0.682 | 3.1 | 5.14 | 4.01 | 1.78 | 3.1
19 | CAACCTAGGTCACGAAAGGTCAAAGTCGAATGAC | 7.63 | 8.28 | 8.29 | 7.81 | 2.82 | 6.92 | 7.93 | 7.32 | 4.53 | 6.39
20 | ATATGTAGGTAAGGGTCATTCAGAAAGTAGGGAA | 4.33 | 4.17 | 1.56 | 4.24 | 1.45 | 5.52 | 7.89 | 6.82 | 4.58 | 6.85
21 | CCTAGCAGGCCAATCGGGGTCACTCAAGGCTTGA | 4.42 | 4.3 | 0.394 | 3.97 | -0.646 | 4.79 | 2.8 | 3.72 | 0.796 | 2.75
22 | CGAACTAGGTCACCCGGACAGTGAAGAGGTTGGA | 3.91 | 2.15 | 0.102 | 1.65 | 0.00893 | 4.76 | 8.61 | 6.77 | 4.46 | 6.25
23 | TGTCAGAGTTCAAAGGTAACGTAAGTATCCACAC | 7.14 | 6.58 | 4.05 | 4.65 | 1.22 | 5.88 | 7.19 | 6.65 | 3.88 | 5.98
24 | CCGACGGGGGCAGAAAGGTTACCATACCATCCGG | 2.77 | 2.96 | 0.333 | 4.22 | 3.55 | 3.93 | 1.68 | 3.06 | 0.967 | 2.16

Row | Sequence | PBM binding z-score [1] | PBM binding z-score [2] | PBM binding z-score [3] | PBM binding z-score [4] | PBM binding z-score [5] | PBM binding z-score [6] | PBM binding z-score [7] | PBM binding z-score [8] | PBM binding z-score [9] | PBM binding z-score [10]
25 | GCTGCAAGGTCAACTGATGGTCAGCTAAAGCTCG | 7.53 | 5.93 | 0.917 | 4.54 | 1.33 | 5.97 | 4.81 | 5.67 | 1.77 | 3.97
26 | CGAACTAGGTCAAAGCACAGTGAAAGGCGACGTA | 3.1 | 2.6 | -0.247 | 1.56 | -0.247 | 5.18 | 8.01 | 6.88 | 5.18 | 7.17
27 | CCTTACGGGTCACTCCATGTTATAGCATCGGAGT | 4.2 | 4.36 | -0.0151 | 2.66 | 0.251 | 4.37 | 3.24 | 3.49 | 0.894 | 2.33
28 | TCTCGGAGGACACGAAGGTCAGCGCTTTCCAGAG | 1.84 | 1.77 | 0.379 | 1.68 | -0.754 | 2.31 | 0.453 | 2.02 | 2.12 | 1.93
29 | CGAACTGGGTCAAAGGACAGTGAAAGGCGACGTA | 3.03 | 1.55 | -0.452 | 1.37 | -0.785 | 5.23 | 10.1 | 8.57 | 7.98 | 9.33
30 | CGAACTAGGTCAAAGGACAGTGCAAGGCGACGTA | 4.07 | 2.5 | 0.126 | 1.63 | -0.463 | 5.41 | 10.3 | 8.27 | 8.02 | 9.07
31 | CGAACTAGGTCAAAGGACAGTGGAAGGCGACGTA | 3.72 | 2.62 | -0.0912 | 1.47 | -0.761 | 5.49 | 9.71 | 8.34 | 8.02 | 9.05
32 | CGAACTAGGTCACCAGGACAGTGAGGAGGTTGGA | 3.89 | 2.25 | 0.127 | 1.33 | -0.378 | 4.93 | 7.97 | 6.87 | 4.45 | 6.61
33 | TTACCAAGGTGAAAGGTCGTTGAGGCACGCCTTG | 3.79 | 3.61 | 0.199 | 2.74 | -0.545 | 5.53 | 9.39 | 8.28 | 7.31 | 9.21
34 | CAAACTAGGTCAAAGGTCAGAGTCGAGCCAACCA | 7.83 | 6.32 | 3.45 | 6.4 | 1.62 | 7.34 | – | 11.1 | 13.1 | 13.7
35 | CGAACTAGGTCACAAGGACAGTGAAGAGGTTGGA | 3.87 | 2.13 | 0.193 | 1.57 | -0.115 | 5.01 | 8.73 | 7.01 | 4.93 | 6.82
36 | CAGCCTAGTTCAGGGCCAGTATAGGAGGAACGTT | 0.0528 | -0.124 | -0.0841 | -0.218 | -0.532 | -0.241 | -0.041 | -0.6 | -0.567 | -0.509
37 | ATCGAATGGTCGAGGTGAGTATAGAGAAAGGGAA | 0.114 | -0.0823 | -0.329 | -0.326 | -0.256 | 0.069 | 0.444 | -0.0117 | 0.061 | 0.091
38 | CCTTACGGGTCAAGGTTGTAGCACGGGTGGTACG | 4.89 | 3.37 | -0.181 | 2.48 | -0.0387 | 4.68 | 4.01 | 4.21 | 1.2 | 3
39 | CAAACTAGGTCAAAGGTCAAGGTCGAGCCAACCA | 8.28 | 7.09 | 5.12 | 6.8 | 2.23 | 7.68 | – | 11.5 | 15.3 | 14.1
40 | CGAACTAGGTCACCAGGACAGGGAAGAGGTTGGA | 4.04 | 2.49 | -0.0204 | 1.64 | -0.262 | 5.11 | 8.73 | 6.89 | 4.68 | 6.72
41 | CAAACTAGGTCACAGAGGTCAAAGTTCGTGCGTA | 7.37 | 6.84 | 7.98 | 6.7 | 2.18 | 6.83 | – | 8.37 | 6.72 | 8.5
42 | ACTAGCAGGTCAAGGGTCACTCAAGATTAGTCCG | 6.89 | 5.73 | 2.16 | 4.88 | 0.671 | 6.3 | – | 9.23 | 8.21 | 10.3
43 | CGTCCAAGGTCAAGCTCAGTGAAAGAGACTCGAA | 7.44 | 5.54 | 0.428 | 3.91 | 0.539 | 5.75 | 5.25 | 5.77 | 1.89 | 4.21
44 | CGAACTAGGTCAAAGGAAAGTGAAAGGCGACGTA | 3.12 | 1.88 | -0.168 | 1.2 | -0.265 | 4.7 | 8.32 | 7.07 | 5.62 | 7.13
45 | CGAACTAGGTAAAAGGACAGTGAAAGGCGACGTA | -0.23 | -0.378 | -0.301 | -0.371 | -0.583 | 3.16 | 5.26 | 6.57 | 5.66 | 7.51
46 | CCCACTGGGGCAAAGGTTACCATACTCAGTACGA | 1.6 | 1.6 | -0.143 | 2 | -0.809 | 5.98 | – | 9.71 | 9.33 | 11.5
47 | CAATCTAGGTCACAGAGGTCAAAGTCCGTGCGTA | 7.18 | 7.04 | 7.96 | 6.3 | 2.8 | 6.7 | – | 8.69 | 7.34 | 9.13
48 | ATATGTAGGTTACGGTCATTCAGAAAGTAGGGAA | 2.04 | 2.49 | 1.64 | 1.74 | 1.02 | 4.35 | 7.06 | 5.67 | 3.24 | 5.02
